Data on 101 molecules can be found in PubChem BioAssay AID504333 (National Center for Advancing Translational Sciences (NCATS), 2011).

Hit rate of the full screen: of about 360,000 compounds, about 16,000 (4.4%) were called active. A call without a number means that no potency is given here. Inconclusive results (about 9%) are left out. Calls follow the shape of the dose curve; as a rule, active = well fitted inhibition curve with a large enough effect; inconclusive = small, poorly fitted or top-dose-only effect; inactive = no such curve, though single readings can be large or run the other way. Many of the other results were omitted from the sample, so actives are more common in it than they were.
Potency is read from the fitted curve at half-maximal effect.

Chain of Bromodomain adjacent to zinc finger domain protein 2B (Homo sapiens) (Q9UIF8 whole entry, looked up, the tested form may be a part): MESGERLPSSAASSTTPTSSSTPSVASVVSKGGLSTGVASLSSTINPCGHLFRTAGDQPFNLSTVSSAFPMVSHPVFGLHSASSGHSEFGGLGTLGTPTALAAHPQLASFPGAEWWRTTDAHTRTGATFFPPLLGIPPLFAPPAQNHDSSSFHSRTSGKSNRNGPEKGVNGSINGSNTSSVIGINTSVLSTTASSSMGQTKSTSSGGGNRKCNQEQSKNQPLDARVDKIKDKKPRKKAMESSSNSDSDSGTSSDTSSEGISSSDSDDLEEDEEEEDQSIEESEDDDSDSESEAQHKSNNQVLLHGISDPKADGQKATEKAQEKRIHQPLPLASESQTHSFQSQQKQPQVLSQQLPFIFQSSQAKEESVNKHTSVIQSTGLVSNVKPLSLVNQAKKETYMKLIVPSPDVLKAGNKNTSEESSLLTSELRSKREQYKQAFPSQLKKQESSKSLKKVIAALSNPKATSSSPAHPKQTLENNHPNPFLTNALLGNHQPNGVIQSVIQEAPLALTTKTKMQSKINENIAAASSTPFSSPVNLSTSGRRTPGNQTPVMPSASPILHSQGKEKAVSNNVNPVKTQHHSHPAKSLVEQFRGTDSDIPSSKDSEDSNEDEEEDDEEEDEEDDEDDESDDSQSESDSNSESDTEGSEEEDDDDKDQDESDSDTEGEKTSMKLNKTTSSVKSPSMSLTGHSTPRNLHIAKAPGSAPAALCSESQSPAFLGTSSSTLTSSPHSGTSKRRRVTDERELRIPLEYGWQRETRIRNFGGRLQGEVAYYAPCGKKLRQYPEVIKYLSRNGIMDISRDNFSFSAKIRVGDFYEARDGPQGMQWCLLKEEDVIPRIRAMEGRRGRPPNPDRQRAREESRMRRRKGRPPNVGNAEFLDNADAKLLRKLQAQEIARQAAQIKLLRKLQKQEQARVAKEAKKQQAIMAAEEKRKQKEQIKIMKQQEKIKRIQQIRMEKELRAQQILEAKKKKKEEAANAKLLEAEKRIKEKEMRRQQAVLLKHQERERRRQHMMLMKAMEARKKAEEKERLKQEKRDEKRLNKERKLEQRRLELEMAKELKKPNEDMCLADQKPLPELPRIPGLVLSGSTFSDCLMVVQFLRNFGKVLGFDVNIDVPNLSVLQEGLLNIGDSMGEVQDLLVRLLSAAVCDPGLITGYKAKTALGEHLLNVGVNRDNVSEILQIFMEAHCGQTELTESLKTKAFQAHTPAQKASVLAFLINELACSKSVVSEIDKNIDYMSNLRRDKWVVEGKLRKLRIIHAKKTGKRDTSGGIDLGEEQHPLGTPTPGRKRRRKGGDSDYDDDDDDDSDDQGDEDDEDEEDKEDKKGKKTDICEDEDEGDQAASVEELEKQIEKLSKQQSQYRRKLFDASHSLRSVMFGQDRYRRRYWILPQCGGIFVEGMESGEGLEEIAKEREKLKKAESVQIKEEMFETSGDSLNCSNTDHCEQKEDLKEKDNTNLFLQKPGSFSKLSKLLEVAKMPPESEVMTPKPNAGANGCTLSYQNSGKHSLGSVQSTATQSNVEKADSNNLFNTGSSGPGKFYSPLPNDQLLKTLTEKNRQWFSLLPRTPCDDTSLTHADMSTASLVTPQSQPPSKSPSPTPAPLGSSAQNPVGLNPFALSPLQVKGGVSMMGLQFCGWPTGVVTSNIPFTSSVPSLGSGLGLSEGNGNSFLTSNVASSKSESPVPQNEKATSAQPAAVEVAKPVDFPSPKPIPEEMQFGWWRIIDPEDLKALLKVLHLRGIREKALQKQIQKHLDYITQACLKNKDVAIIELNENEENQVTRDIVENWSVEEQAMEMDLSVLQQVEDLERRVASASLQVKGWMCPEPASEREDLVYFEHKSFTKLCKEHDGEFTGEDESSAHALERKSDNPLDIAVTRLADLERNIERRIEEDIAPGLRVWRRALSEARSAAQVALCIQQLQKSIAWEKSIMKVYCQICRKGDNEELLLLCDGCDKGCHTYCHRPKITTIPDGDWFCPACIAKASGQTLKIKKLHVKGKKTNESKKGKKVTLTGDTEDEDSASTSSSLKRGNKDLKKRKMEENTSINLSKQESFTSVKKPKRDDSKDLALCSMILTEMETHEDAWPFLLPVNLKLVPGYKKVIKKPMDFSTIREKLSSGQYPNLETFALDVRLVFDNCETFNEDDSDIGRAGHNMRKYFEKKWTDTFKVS

The target of the experiment is Bromodomain adjacent to zinc finger domain protein 2B (Homo sapiens) (UniProt Q9UIF8). In words: qHTS Assay for Inhibitors of BAZ2B. Also: nearly all actives have a fitted effect of over 60% in size. The note with it: AlphaScreen BAZ2B-H3K14Ac peptide displacement; series mostly up to 114 µM. In short, it runs like this:
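Multi-concentration screen (max 110 uM) measuring displacement of acetylated histone H3 peptide from BAZ2B by AlphaScreen, using 50 nM protein, 50 nM peptide and 10 ug/mL streptavidin donor plus Ni-chelate acceptor beads.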
Background: Quantitative high-throughput screening tests each substance at several concentrations.
On to `Cc1ccc(O)c(NC(=O)CCS(=O)(=O)c2nc(-c3ccc4c(c3)OCO4)cc(C(F)(F)F)n2)c1`, for which the Potency entry was “inactive”.

`Cc1cccc(N2CCN(C(=O)c3cc4c(=O)oc5ccccc5c4s3)CC2C)c1` (stereo unspecified): the Potency result is “inactive”.

`Cn1c(COc2ccc(Cl)cc2)nc2ccccc2c1=O`: the Potency is 50.1 µM (active).

`CCN(CC)C(=O)CSc1nc2cc3c(cc2c(=O)n1CCCC(=O)NCc1ccc2c(c1)OCO2)OCO3`: the Potency entry was “inactive”.

Take `Cc1cc(C(=O)O)ccc1[N+](=O)[O-]`: the Potency entry is “inactive”.

Regarding `COc1ccc(-c2nnc(SCC(=O)Nc3ccc(C(C)C)cc3)nc2-c2ccc(OC)c(OC)c2)cc1OC`, the Potency result was “inactive”.

As for `COc1ccc(Cl)cc1NC(=O)CSc1nc(=O)[nH]c2c1CCCC2`, the Potency entry is “inactive”.

Consider `Cc1ccc(N(CC(=O)NCc2ccc(Cl)cc2)S(=O)(=O)N(C)C)cc1`, for which the Potency result was “inactive”.

For `Cc1ccccc1C(=O)Nc1sc2c(c1C(=O)N1CCC(C)CC1)CCCC2`, the Potency result was “inactive”.

Regarding `CCN(CC)S(=O)(=O)c1ccc(C(=O)N=c2sc3cccc(OC)c3n2C)cc1`, the Potency entry was “inactive”.

On to `CC1CN(CCOc2ccccc2[N+](=O)[O-])CC(C)O1` (stereo unspecified), for which the Potency was 25.1 µM (active).

For the molecule `Cc1ccc(C(=O)Nc2nc(-c3ccccc3)ns2)cc1`, the Potency result is “inactive”.

`COc1ccc(-c2cn3nc(N4CCC(C(=O)Nc5cccc(C)c5C)CC4)sc3n2)cc1`: the Potency entry is “inactive”.

As to `O=C(CN1CCCCCC1)Nc1c(Cl)cc(Cl)cc1Cl`, the Potency result is “inactive”.

As for `Cc1nnc(NCc2ccccc2)c2c1nnn2Cc1ccc(F)cc1`, the Potency result was “inactive”.

For `CC(=O)N1CCc2cc(Br)cc(S(=O)(=O)CCC(=O)NCCc3ccc(Cl)cc3)c21`, the Potency result was “inactive”.

As to `O=C(NCCCn1ccnc1)c1ccccc1F`, the Potency result is “inactive”.

Turning to `CCOC(=O)c1cccc(NC(=O)c2cc(S(=O)(=O)N3CCCC(C)C3)cn2C)c1` (stereo unspecified), the Potency result is “inactive”.

Take `COc1cc(OC)c2ccc(=O)oc2c1C(CCN1CCN(c2ccccc2)CC1)c1ccc2c(c1)OCO2` (stereo unspecified): the Potency is 25.1 µM (active).

On to `CCC1CN(S(=O)(=O)c2cc(-c3cc(C)no3)ccc2C)c2cc(C)ccc2O1` (stereo unspecified), for which the Potency entry is “inactive”.

Turning to `Cc1csc2nc(COC(=O)c3ccccc3NC(=O)c3ccccc3Cl)cc(=O)n12`, the Potency result is “inactive”.

Consider `CCc1ccccc1NC(=O)Cc1ccc(NC(=O)N2CCCCc3ccccc32)cc1`, for which the Potency result was “inactive”.

For the molecule `CC(=O)Nc1ccc(/C=C/C(=O)c2ccccc2)cc1`, the Potency result is “inactive”.

Regarding `COC(=O)c1ccc(NC(=O)CCc2c(C)nn(-c3ccc(N4CCCC4)nn3)c2C)cc1`, the Potency entry is “inactive”.

On to `Cc1ccn2cc(-c3nonc3C)cc2c1`, for which the Potency is 56.2 µM (active).

With `O=C(NCCCn1ccnc1)C(=O)NCC1OCCN1S(=O)(=O)c1cc(F)ccc1F` (stereo unspecified), the Potency is 7.94 µM (active).

Consider `COc1ccc(N2CCN(C(=O)c3c(C)oc4nc(C)nc(N5CCCC5)c34)CC2)cc1`, for which the Potency result was “inactive”.

With `COc1ccnc(Oc2ccccc2)c1-c1ncn[nH]1`, the Potency entry was “inactive”.

Turning to `CCc1nnc2c3ccccc3nc(N3CCN(c4ccc(C)cc4C)CC3)n12`, the Potency entry was “inactive”.

On to `COc1ccc(Cc2nc3ccc(C(=O)NCc4ccccc4Cl)cc3o2)cc1`, for which the Potency result was “inactive”.

Take `OCCn1c(-c2ccccc2)csc1=Nc1ccccc1`: the Potency is 11.2 µM (active).

For the molecule `CCOc1ccccc1NC(=O)CN1CCN(S(=O)(=O)c2ccc(Br)cc2)CC1`, the Potency result was “inactive”.

As for `CCCCOc1ccc(CN2C(=O)C(=O)c3cc(Br)cc(C)c32)cc1OC`, the Potency is 6.31 µM (active).

On to `Cc1ccc(-n2ncc(C(=O)N(C)Cc3ccccc3)c2-n2cccc2)cc1`, for which the Potency result was “inactive”.

On to `CCc1ccccc1NC(=O)c1ccc2nc(CCc3ccccc3)oc2c1`, for which the Potency entry is “inactive”.

As for `COc1ccc(OC)c2[nH]c(=O)c(CCNC(=O)C(C)(C)C)cc12`, the Potency entry is “inactive”.

With `COc1ccc(OC)c(NC(=O)CN2CCCN(Cc3cc(C)ccc3C)S2(=O)=O)c1`, the Potency entry is “inactive”.

On to `COc1ccc(CCNC(=O)CCCCn2c(=O)c3ccccc3n(Cc3ccccc3)c2=O)cc1OC`, for which the Potency entry is “inactive”.

For the molecule `COc1ccc(NC(=O)C(c2ccccc2)N2Cc3ccccc3C2=O)cc1` (stereo unspecified), the Potency entry is “inactive”.

For the molecule `COc1cc2c(cc1O)[C@H](Cc1ccc(Oc3cc(C[C@@H]4NCCc5cc(OC)c(O)cc54)ccc3O)cc1)NCC2`, the Potency is 39.8 µM (active).

In the case of `O=C(NCCCNCc1ccccc1)c1ccc(/C=N/O)nc1`, the Potency was 50.1 µM (active).

With `CCCN(CCC)c1ccc(C(O)c2nnc(-c3ccccc3)o2)cc1` (stereo unspecified), the Potency is 31.6 µM (active).

Regarding `COc1ccccc1CNC(=O)c1ccc(CS(=O)c2ccccc2Cl)o1` (stereo unspecified), the Potency result was “inactive”.

For the molecule `Cc1ccc(-c2nn3c(=O)cc(CN4CCN(S(=O)(=O)c5ccc(Cl)cc5)CC4)nc3s2)cc1`, the Potency result is “inactive”.

On to `CCOC(=O)c1cc2c(=O)n3ccccc3nc2n(CC2CCCO2)c1=NC(=O)c1ccccc1F` (stereo unspecified), for which the Potency result is “inactive”.

Take `CCC(=O)Nc1nc(C)c(C(=O)Nc2cccc(Cl)c2)s1`: the Potency result is “inactive”.

For `Cc1ccccc1Nc1nc(N)nc(CSc2ccccc2)n1`, the Potency entry was “inactive”.

Consider `Cc1nnc(SCC(=O)Nn2cnnc2)s1`, for which the Potency entry is “inactive”.

As for `CC[C@H](C)[C@@H](C(=O)N1CCNCC1)n1cc([C@@H](N)Cc2ccc(O)cc2)nn1`, the Potency result was “inactive”.

For the molecule `C#CCOCCOCCOCCNc1nc(N2CCN(C(=O)C(Cc3ccc(O)cc3)n3cc(C(N)CC(C)C)nn3)CC2)nc(N2CCN(C(=O)C(Cc3ccc(O)cc3)n3cc(C(N)C(C)CC)nn3)CC2)n1` (stereo unspecified), the Potency was 56.2 µM (active).

For the molecule `O=C(NCCc1ccccc1)c1cnc2sc(N3CCCC3)nn2c1=O`, the Potency result was “inactive”.

With `Cc1ccc(OCCSc2nc(-c3cccs3)nc3cc(=O)[nH]n23)cc1Cl`, the Potency is 50.1 µM (active).

As for `Fc1ccc(Br)cc1/C=N/n1cnnc1`, the Potency result is “inactive”.

`Brc1ccc(-c2csc(N/N=C/c3ccc4c(c3)OCO4)n2)cc1`: the Potency entry is “inactive”.

As to `Cc1ccc(CNC(=O)CCc2c(C)nc3c(c(C)nn3-c3ccccc3)c2C)cc1`, the Potency result was “inactive”.

In the case of `COc1ccccc1OCC(=O)O/N=C(\N)c1ccccn1`, the Potency entry is “inactive”.

With `CCOc1ccc2[nH]c(C(=O)N/N=C/c3cccc(OC)c3OC)cc2c1`, the Potency entry is “inactive”.

For `Cc1ccc(CSCC(=O)N(C)CC(=O)Nc2ccc(C)cc2)cc1`, the Potency entry is “inactive”.

As to `N#Cc1ccccc1Cn1cnc2nc3c(cc2c1=O)CCCC3`, the Potency entry is “inactive”.

For `CCOC(=O)N1CCN(CC(=O)Nc2ccc(F)cc2)CC1`, the Potency result was “inactive”.

Regarding `Cc1nc2ccn(Cc3cccnc3)c(=O)c2cc1C(=O)N1CCN(c2ccccc2F)CC1`, the Potency entry is “inactive”.

For `COc1ccc(C(=O)N2CCC(c3nc4ccccc4o3)CC2)cc1`, the Potency entry was “inactive”.

In the case of `COc1ccc(CCNC(=O)CCc2c(C)nc3c(c(C)nn3-c3ccc(C)c(C)c3)c2C)c(OC)c1OC`, the Potency result was “inactive”.

For `CCOc1ccccc1NC(=O)Cn1c(=O)n(-c2cccc(C)c2)c(=O)c2c1c1cc(OC)ccc1n2C`, the Potency result is “inactive”.

For `CCCCN(CC)CCCNC(=O)c1nn(C)c2c1CSc1ccccc1-2`, the Potency result is “inactive”.

As to `Cc1ccc(-c2nn(-c3ccccc3)cc2/C=C2\SC(=S)N(CCCCCC(=O)O)C2=O)o1`, the Potency was 6.31 µM (active).

As to `COC(=O)c1c(NC(=O)C(C)Oc2ccc(Cl)c(C)c2)sc(C)c1C` (stereo unspecified), the Potency entry is “inactive”.

As to `COc1ccc(CCNC(=O)Cc2ccc(C)cc2)cc1OC`, the Potency was 79.4 µM (active).

As to `CCOC(=O)CSC1=Nc2ccccc2C2=NC(CCC(=O)NCc3ccc(F)cc3)C(=O)N12` (stereo unspecified), the Potency entry was “inactive”.

With `CC(NC(=O)c1ccco1)C(=O)Nc1nc(-c2ccccn2)cs1` (stereo unspecified), the Potency was 22.4 µM (active).

As for `CCOc1ccccc1CNC(=O)c1cnc2c(-c3ccc(OCC)c(OCC)c3)c(C)nn2c1C`, the Potency entry is “inactive”.

`CN(C)CCCNC(=S)NCc1ccc(Cl)cc1`: the Potency entry was “inactive”.

Turning to `O=C(NCc1ccccc1Cl)C1CCN(S(=O)(=O)c2cccc3nonc23)CC1`, the Potency entry is “inactive”.

With `COc1ccc(C2C(C(C)=O)=C(O)C(=O)N2Cc2cccnc2)cc1` (stereo unspecified), the Potency result was “inactive”.

With `Cc1ccc(S(=O)(=O)N2CCN(CC(=O)N/N=C/c3cc([N+](=O)[O-])ccc3Cl)CC2)cc1`, the Potency result is “inactive”.

In the case of `CN1C(=O)/C(=C/c2ccco2)SC1=Nc1cccc(C(=O)O)c1`, the Potency was 50.1 µM (active).

`Cc1cccc(Cn2c(SCc3ccc(C(=O)N4CCC(C)CC4)cc3)nc3ccncc32)c1`: the Potency result is “inactive”.

`O=C(CCOc1ccccc1)N(Cc1cccnc1)c1nc2ccc(Cl)cc2s1`: the Potency result is “inactive”.

In the case of `Cc1cc(C)c2oc(C(=O)Nc3c(C(=O)Nc4ccccc4)oc4ccccc34)cc(=O)c2c1`, the Potency result is “inactive”.

Take `Cc1cccc(C)c1NC(=O)CNC(=O)c1ccc2c(c1)OCCO2`: the Potency result is “inactive”.

Consider `COc1cccc(-c2nnc(SCC(=O)N3CCC(C)CC3)o2)c1`, for which the Potency result is “inactive”.

For `O=C(COc1ccc(Cl)cc1)N(Cc1ccco1)Cc1ccco1`, the Potency result was “inactive”.

Consider `COc1cc(C(=O)N(Cc2ccc(C(C)C)cc2)C2CCS(=O)(=O)C2)cc(OC)c1OC` (stereo unspecified), for which the Potency result is “inactive”.

Regarding `CCc1ccc(N2C(=O)CN(S(=O)(=O)CC)CC2(C)C(=O)NC2CCCCC2)cc1` (stereo unspecified), the Potency entry was “inactive”.

With `CCN(c1ncnc2c1cnn2-c1ccc(C)cc1)C1CCCCC1`, the Potency entry was “inactive”.

`O=c1cc(CSc2ncn[nH]2)[nH]c2ccc(F)cc12`: the Potency result is “inactive”.

`O=C(NNC(=O)c1cc2c(s1)CCCC2)c1ccccc1`: the Potency entry is “inactive”.

`CCOC(=O)c1cccc(NC(=O)Cn2cnc3nc4c(cc3c2=O)CCCC4)c1`: the Potency result is “inactive”.

`C#CCOCCOCCOCCNc1nc(N2CCN(C(=O)[C@H](CCCCN)n3cc(CCC(=O)O)nn3)CC2)nc(N2CCN(C(=O)[C@H](CCCCN)n3cc(CC(C)O)nn3)CC2)n1` (stereo partly specified): the Potency entry was “inactive”.

On to `Cc1ccc(C(=O)O)cc1-c1ccc(/C=C2\SC(=O)N(CC(=O)Nc3ccc4c(c3)OCO4)C2=O)o1`, for which the Potency is 11.2 µM (active).

For `Cc1ccc(NC(=O)CSc2nc(CSc3ccc(C)cc3)cc(=O)[nH]2)cc1`, the Potency result was “inactive”.

Consider `COc1cccc(CNC(=O)C(=O)NCC(c2cccs2)S(=O)(=O)c2ccccc2)c1` (stereo unspecified), for which the Potency result was “inactive”.

In the case of `Cc1ccc(C)c(Nc2nnc(-c3ccc(C)c(S(=O)(=O)N4CCCCC4)c3)c3ccccc23)c1`, the Potency entry is “inactive”.

Consider `Cc1ccccc1S(=O)(=O)N1[C@@H](c2cccc(Cl)c2)C(C(=O)O)=CC[C@H]1c1ccc(Cl)cc1`, for which the Potency was 79.4 µM (active).

As for `COc1ccc(CC(=O)N2CC(=O)Nc3ccc(Br)cc3C2c2ccc(F)cc2)cc1OC` (stereo unspecified), the Potency result was “inactive”.

Consider `CN=c1scc(-c2cc(OC)ccc2OC)n1/N=C/c1c(C)[nH]c2ccccc12`, for which the Potency was 35.5 µM (active).

As for `COc1ccc(N2CCN(C(=O)c3ccc(N4CCCCS4(=O)=O)cc3)CC2)cc1`, the Potency is 50.1 µM (active).

In the case of `COc1ccc(Cn2c(C(=O)O)c(CNCCc3cccs3)c3ccc(OC)cc32)cc1`, the Potency result is “inactive”.

For `COc1ccc(-n2c(=O)c3sc4ccccc4c3n(CC(=O)Nc3cccc(C)c3)c2=O)cc1`, the Potency result is “inactive”.

With `Cc1ccc2sc(N(Cc3cccnc3)C(=O)C3COc4ccccc4O3)nc2c1C` (stereo unspecified), the Potency result was “inactive”.

As for `COC(=O)C1=C(C)NC(=O)CC1c1ccccc1OC` (stereo unspecified), the Potency entry was “inactive”.
